Assay results published in PubChem BioAssay (EPA / NIEHS).
“And” between values parts separate entries of the source, which are not always exact repeats. Identical values can stand only once. A structure can be active in one record and inactive in another. The source made the active and inactive calls. How the source made its calls: active means hit-call score of the fitted dose curve at least 0.9, where 1 is the maximum; inactive means score below 0.9.

Columns and labels:
[1] = read-out: Macrophage colony-stimulating factor (MCSF), CSF1 (gene 1435); experiment: BSK_hDFCGF_MCSF: BioMAP Diversity Plus: hDFCGF Assay for Macrophage colony-stimulating factor (MCSF) Biomarker Activity (AID 2283060); conditions: primary human foreskin fibroblasts; actives raise or lower the signal
Outline: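 M-CSF levels read by ELISA at 24 h post-dosing in human skin fibroblasts. Parallel cultures stained with SRB assessed cytotoxicity at the same time point; response fitted in both directions against the DMSO baseline.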

[2] = read-out: TIMP metallopeptidase inhibitor 1 (TIMP1), TIMP1 (gene 7076); experiment: BSK_hDFCGF_TIMP1: BioMAP Diversity Plus: hDFCGF Assay for TIMP metallopeptidase inhibitor 1 (TIMP1) Biomarker Activity (AID 2283062); conditions: primary human foreskin fibroblasts; actives raise or lower the signal
Outline: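 TIMP-1 measured by ELISA 24 h after chemical dosing of primary human skin fibroblasts, with gain or loss fitted relative to DMSO. Parallel SRB staining (560 nm) monitored overt cytotoxicity.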

[3] = read-out: Monokine induced gamma interferon (MIG), CXCL9 (gene 4283); experiment: BSK_hDFCGF_MIG: BioMAP Diversity Plus: hDFCGF Assay for Monokine induced gamma interferon (MIG) Biomarker Activity (AID 2283063); conditions: primary human foreskin fibroblasts; actives raise or lower the signal
Outline: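 Human primary foreskin fibroblasts in the hDFCGF system, exposed to test chemical for 24 h; MIG measured by ELISA. Bidirectional curve fitting against DMSO negative control as activity baseline.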

[4] = read-out: Matrix Metallopeptidase 1 (MMP1), MMP1 (gene 4312); experiment: BSK_hDFCGF_MMP1: BioMAP Diversity Plus: hDFCGF Assay for Matrix Metallopeptidase 1 (MMP1) Biomarker Activity (AID 2283064); conditions: primary human foreskin fibroblasts; actives raise or lower the signal
Outline: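 MMP1 levels quantified by ELISA 24 h after dosing human dermal fibroblast cultures, with parallel SRB total-protein staining for overt cytotoxicity. Data fitted in both directions against DMSO baseline.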

[5] = read-out: Vascular cell adhesion molecule 1 (VCAM1), VCAM1 (gene 7412); experiment: BSK_hDFCGF_VCAM1: BioMAP Diversity Plus: hDFCGF Assay for Vascular cell adhesion molecule 1 (VCAM1) Biomarker Activity (AID 2283065); conditions: primary human foreskin fibroblasts; actives raise or lower the signal;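 on AC50: VCAM-1 protein level quantified by ELISA after 24 h chemical exposure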
Outline: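 ELISA readout of VCAM-1 on human dermal fibroblast primary cultures, 24 h after chemical exposure. Gain or loss of signal fitted in both directions against DMSO baseline.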

[6] = read-out: Plasminogen activator inhibitor-1 (PAI1), SERPINE1 (gene 5054); experiment: BSK_hDFCGF_PAI1: BioMAP Diversity Plus: hDFCGF Assay for Plasminogen activator inhibitor-1 (PAI1) Biomarker Activity (AID 2283066); conditions: primary human foreskin fibroblasts; actives raise or lower the signal
Outline: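 Fibroblasts from human foreskin were treated with test chemical. After 24 h, PAI-1 was measured by ELISA. Activity was fitted in both directions relative to DMSO.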

[7] = read-out: Intercellular Adhesion Molecule 1 (ICAM1), ICAM1 (gene 3383); experiment: BSK_KF3CT_ICAM1: BioMAP Diversity Plus: KF3CT Assay for Intercellular Adhesion Molecule 1 (ICAM1) Biomarker Activity (AID 2283067); conditions: primary human keratinocytes with fibroblasts; actives raise or lower the signal
Outline: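 Cell-surface ICAM-1 was measured by ELISA 24 h after dosing primary human skin keratinocytes co-cultured with fibroblasts. Parallel SRB staining tracked overt cytotoxicity. Gain or loss of signal was fitted relative to DMSO.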

[8] = read-out: Interferon-gamma inducible Protein 10 (IP10), CXCL10 (gene 3627); experiment: BSK_KF3CT_IP10: BioMAP Diversity Plus: KF3CT Assay for Interferon-gamma inducible Protein 10 (IP10) Biomarker Activity (AID 2283068); conditions: primary human keratinocytes with fibroblasts; actives raise or lower the signal
Outline: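 Signal is secreted/surface IP-10 by ELISA in a human primary skin co-culture of keratinocytes and foreskin fibroblasts, taken 24 h post-dosing; DMSO served as negative control.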

[9] = BSK_KF3CT_SRB: Viability Assessment in the BioMAP Diversity Plus: KF3CT Assay (AID 2283069); conditions: primary human keratinocytes with fibroblasts;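 further: total protein by sulforhodamine B staining as a cytotoxicity measure; read 24 h after compound addition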
Outline: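 Cytotoxicity was gauged by SRB staining (0.1% SRB, 10% TCA fixation, 560 nm) of parallel cultures at 24 h. The cells were primary human skin keratinocytes co-cultured with fibroblasts, and activity was fitted in both directions against DMSO.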

[10] = read-out: Interleukin-1 alpha (IL1a), IL1A (gene 3552); experiment: BSK_KF3CT_IL1a: BioMAP Diversity Plus: KF3CT Assay for Interleukin-1 alpha (IL1a) Biomarker Activity (AID 2283070); conditions: primary human keratinocytes with fibroblasts; actives raise or lower the signal
Outline: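 IL-1a was detected by ELISA 24 h after chemical treatment of a co-culture of human skin keratinocytes and foreskin fibroblasts. Gain or loss of signal was fitted against the DMSO baseline.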

[11] = read-out: C-C motif chemokine 2 (Homo sapiens) (UniProt P13500); experiment: BSK_KF3CT_MCP1: BioMAP Diversity Plus: KF3CT Assay for Monocyte Chemoattractant Protein 1 (MCP1/CCL2) Biomarker Activity (AID 2283073); conditions: primary human keratinocytes with fibroblasts; actives raise or lower the signal
Outline: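 ELISA read-out of MCP-1, 24 h post-dose, in primary human skin keratinocytes co-cultured with fibroblasts. Parallel SRB staining monitors cytotoxicity; changes fitted both directions relative to DMSO.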

[12] = read-out: Matrix Metallopeptidase 9 (MMP9), MMP9 (gene 4318); experiment: BSK_KF3CT_MMP9: BioMAP Diversity Plus: KF3CT Assay for Matrix Metallopeptidase 9 (MMP9) Biomarker Activity (AID 2283074); conditions: primary human keratinocytes with fibroblasts; actives raise or lower the signal
Outline: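 MMP-9 quantified by ELISA after 24 h chemical treatment of primary human skin keratinocyte/fibroblast co-cultures; gain or loss fitted against DMSO, with parallel SRB staining (0.1% SRB, 560 nm) for overt cytotoxicity.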

[13] = read-out: urokinase plasminogen activator (uPA), PLAU (gene 5328); experiment: BSK_KF3CT_uPA: BioMAP Diversity Plus: KF3CT Assay for urokinase plasminogen activator (uPA) Biomarker Activity (AID 2283075); conditions: primary human keratinocytes with fibroblasts; actives raise or lower the signal
Outline: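 ELISA read-out of uPA 24 h after dosing human skin keratinocytes co-cultured with foreskin fibroblasts. Signal change fitted both ways relative to DMSO; sulforhodamine B on parallel cultures marks overt cytotoxicity.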

CD40, CD40 (gene 958) = experiment: BSK_LPS_CD40: BioMAP Diversity Plus: LPS Assay for CD40 Biomarker Activity (AID 2283076); conditions: primary human HUVEC with PBMC; actives raise or lower the signal
Outline: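 In the LPS system of human endothelial cells with peripheral blood mononuclear cells, CD40 levels were read by ELISA 24 h post-treatment. Signal changes in either direction were fitted against the DMSO baseline, with parallel SRB protein staining.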

[14] = read-out: E-selectin (Homo sapiens) (UniProt P16581); experiment: BSK_LPS_Eselectin: BioMAP Diversity Plus: LPS Assay for Eselectin Biomarker Activity (AID 2283077); conditions: primary human HUVEC with PBMC; actives raise or lower the signal
Outline: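 E-selectin ELISA on LPS-stimulated endothelial cell/PBMC co-cultures, read 24 h post-treatment; gains and losses fitted against DMSO. Parallel SRB staining (0.1% SRB after 10% TCA fixation, 560 nm) flags overt cytotoxicity.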

[15] = read-out: Interleukin-8 (IL8), CXCL8 (gene 3576); experiment: BSK_LPS_IL8: BioMAP Diversity Plus: LPS Assay for Interleukin-8 (IL8) Biomarker Activity (AID 2283078); conditions: primary human HUVEC with PBMC; actives raise or lower the signal
Outline: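 ELISA read-out of IL-8 after 24 h chemical treatment of LPS-activated endothelial/PBMC human primary co-cultures. Changes either up or down relative to DMSO; overt cytotoxicity checked by sulforhodamine B staining in parallel wells.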

[16] = BSK_LPS_SRB: Viability Assessment in the BioMAP Diversity Plus: LPS Assay (AID 2283079); conditions: primary human HUVEC with PBMC;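 further: total protein by sulforhodamine B absorbance as a cytotoxicity measure; measured one day after compound addition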
Outline: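 SRB viability endpoint: cells fixed with 10% TCA, stained with 0.1% SRB, read at 560 nm, 24 h post-dose. HUVEC/PBMC co-culture; signal change in either direction scored relative to DMSO.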

[17] = read-out: TIMP metallopeptidase inhibitor 2 (TIMP2), TIMP2 (gene 7077); experiment: BSK_KF3CT_TIMP2: BioMAP Diversity Plus: KF3CT Assay for TIMP metallopeptidase inhibitor 2 (TIMP2) Biomarker Activity (AID 2283071); conditions: primary human keratinocytes with fibroblasts; actives raise or lower the signal
Outline: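 Chemicals were dosed onto human skin primary co-cultures of keratinocytes and foreskin fibroblasts, and TIMP-2 was measured by ELISA after 24 hours. Activity in either direction was fitted relative to DMSO.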

[18] = read-out: Transforming growth factor beta 1 (TGFb1), TGFB1 (gene 7040); experiment: BSK_KF3CT_TGFb1: BioMAP Diversity Plus: KF3CT Assay for Transforming growth factor beta 1 (TGFb1) Biomarker Activity (AID 2283072); conditions: primary human keratinocytes with fibroblasts; actives raise or lower the signal
Outline: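 KF3CT co-culture (keratinocytes + fibroblasts), 24 h exposure → TGF-b1 ELISA → bidirectional fit, DMSO = baseline. Parallel SRB total-protein staining (0.1% SRB, 10% TCA fixation, 560 nm) for cytotoxicity.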

Measured: AC50

E-selectin (Homo sapiens), sequence (P16581 whole entry, looked up): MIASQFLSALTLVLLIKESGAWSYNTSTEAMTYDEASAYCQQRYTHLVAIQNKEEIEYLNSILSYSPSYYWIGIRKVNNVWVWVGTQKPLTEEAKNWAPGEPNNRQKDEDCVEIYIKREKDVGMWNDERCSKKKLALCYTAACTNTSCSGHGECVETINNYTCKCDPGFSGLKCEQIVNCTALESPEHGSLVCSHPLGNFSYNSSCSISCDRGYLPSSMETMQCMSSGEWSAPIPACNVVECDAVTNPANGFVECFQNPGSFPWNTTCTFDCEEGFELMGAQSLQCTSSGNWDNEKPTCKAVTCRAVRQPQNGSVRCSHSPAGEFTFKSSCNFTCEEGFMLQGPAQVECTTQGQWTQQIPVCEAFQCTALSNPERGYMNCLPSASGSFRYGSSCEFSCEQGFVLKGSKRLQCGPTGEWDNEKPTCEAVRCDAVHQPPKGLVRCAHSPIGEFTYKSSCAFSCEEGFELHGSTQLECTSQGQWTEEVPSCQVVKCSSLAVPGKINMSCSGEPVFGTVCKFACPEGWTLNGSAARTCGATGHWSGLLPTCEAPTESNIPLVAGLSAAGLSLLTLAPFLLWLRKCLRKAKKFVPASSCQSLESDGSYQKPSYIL

C=CC(=O)OCCC(F)(F)C(F)(F)C(F)(F)C(F)(F)F
active: [1] 21 µM and 15 µM | [3] 25.3 µM and 30.9 µM | [4] 14.5 µM and 18.3 µM | [5] 13.7 µM and 19.4 µM | CD40, CD40 (gene 958) 30 µM and 45.5 µM
inactive: [2] | [6] | [7] | [8] | [9] | [10] | [11] | [12] | [13] | [14] | [15] | [16]

FC(F)(F)C(F)(F)C(F)(F)CC1CO1 (configuration not stated)
active: [3] 6.18 µM
inactive: [1] | [2] | [3] | [4] | [5] | [6] | [7] | [8] | [9] | [17] | [11] | [12] | [13] | CD40, CD40 (gene 958) | [14] | [15] | [16]

NCC(F)(F)C(F)(F)C(F)(F)C(F)(F)C(F)(F)C(F)(F)F
inactive: [1] | [2] | [3] | [4] | [5] | [6] | [7] | [8] | [9] | [17] | [11] | [12] | [13] | CD40, CD40 (gene 958) | [14] | [15] | [16]

O=C(O)CCC(F)(F)C(F)(F)C(F)(F)C(F)(F)C(F)(F)C(F)(F)C(F)(F)F
inactive: [1] | [2] | [3] | [4] | [5] | [6] | [7] | [8] | [9] | [10] | [11] | [12] | [13] | CD40, CD40 (gene 958) | [14] | [15] | [16]

CCN(CC)c1ccc(C=O)cc1
inactive: [1] | [2] | [3] | [4] | [5] | [6] | [7] | [8] | [9] | [10] | [18] | [11] | [12] | [13] | CD40, CD40 (gene 958) | [14] | [15] | [16]
